Reference: PubChem BioAssay AID1159580 (chemical genetic matrix, 2015)
The whole screen tested about 5,500 compounds, of which about 2,000 (36%) were called active. Inconclusive results (about 18%) are left out. Rule as the data show it: active = normalized growth mostly below about 0.91 (no sharp cut-off); inconclusive = no clear call, values can overlap the other calls; inactive = mostly above about 0.92. The list shows a part of the results.

Assay: chemical genetic growth profiling, strain panel (AID 1159580);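 also: tested at 20 µM; growth read once vehicle control cultures reached saturation at 30 °C; 1 = growth at the plate median or of vehicle wells; lower values mean less growth of the strain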
Details: growth OD

Measured: normalized growth

NC(=NCCC[C@H](N)C(=O)O)NC(CCC(=O)O)C(=O)O (stereo partly drawn)
inactive: S. cerevisiae deletion strains, locus YAL021C, strain ccr4, hits give low values 1 | S. cerevisiae deletion strains, locus YAL026C, strain drs2, hits give low values 1 | S. cerevisiae deletion strains, locus YAL030W, strain snc1, hits give low values 1 | S. cerevisiae deletion strains, locus YBL061C, strain skt5, hits give low values 1.01 | S. cerevisiae deletion strains, locus YBR009C, strain hhf1, hits give low values 1 | S. cerevisiae deletion strains, locus YBR021W, strain FUR4, hits give low values 1.02 | S. cerevisiae deletion strains, locus YBR023C, strain chs3, hits give low values 1.01 | S. cerevisiae deletion strains, locus YBR171W, strain sec66, hits give low values 1.02 | S. cerevisiae deletion strains, locus YBR229C, strain ROT2, hits give low values 1.01 | S. cerevisiae deletion strains, locus YBR231C, strain swc5, hits give low values 1.01 | S. cerevisiae deletion strains, locus YBR279W, strain paf1, hits give low values 0.998 | S. cerevisiae deletion strains, locus YCL011C, strain gbp2, hits give low values 1.01 | S. cerevisiae deletion strains, locus YCL016C, strain dcc1, hits give low values 1.01 | S. cerevisiae deletion strains, locus YCL029C, strain bik1, hits give low values 1.03 | S. cerevisiae deletion strains, locus YCL061C, strain MRC1, hits give low values 0.998 | S. cerevisiae deletion strains, locus YCL069W, strain vba3, hits give low values 1.01 | S. cerevisiae deletion strains, locus YCR088W, strain abp1, hits give low values 1.01 | S. cerevisiae deletion strains, locus YDL005C, strain med2, hits give low values 1.01 | S. cerevisiae deletion strains, locus YDL035C, strain GPR1, hits give low values 1.02 | S. cerevisiae deletion strains, locus YDL040C, strain nat1, hits give low values 1.01 | S. cerevisiae deletion strains, locus YDL074C, strain BRE1, hits give low values 1.05 | S. cerevisiae deletion strains, locus YDL101C, strain DUN1, hits give low values 1.01 | S. cerevisiae deletion strains, locus YDL185W, strain tfp1, hits give low values 1.01 | S. cerevisiae deletion strains, locus YDL192W, strain arf1, hits give low values 1.02 | S. cerevisiae deletion strains, locus YDR001C, strain nth1, hits give low values 1.01 | S. cerevisiae deletion strains, locus YDR069C, strain doa4, hits give low values 1.01 | S. cerevisiae deletion strains, locus YDR101C, strain arx1, hits give low values 1.04 | S. cerevisiae deletion strains, locus YDR137W, strain rgp1, hits give low values 0.992 | S. cerevisiae deletion strains, locus YDR159W, strain sac3, hits give low values 1.01 | S. cerevisiae deletion strains, locus YDR162C, strain NBP2, hits give low values 0.977 | S. cerevisiae deletion strains, locus YDR195W, strain ref2 0.974 | S. cerevisiae deletion strains, locus YDR297W, strain sur2, hits give low values 1.01 | S. cerevisiae deletion strains, locus YDR318W, strain mcm21, hits give low values 1 | S. cerevisiae deletion strains, locus YDR334W, strain swr1, hits give low values 1.01 | S. cerevisiae deletion strains, locus YDR335W, strain msn5, hits give low values 0.995 | S. cerevisiae deletion strains, locus YDR388W, hits give low values 1.02 | S. cerevisiae deletion strains, locus YDR392W, strain spt3, hits give low values 1.02 | S. cerevisiae deletion strains, locus YDR502C, strain sam2, hits give low values 1.01 | S. cerevisiae deletion strains, locus YEL003W, strain gim4, hits give low values 1 | S. cerevisiae deletion strains, locus YEL037C, strain rad23, hits give low values 1 | S. cerevisiae deletion strains, locus YEL061C, strain CIN8 (second series), hits give low values 1 | S. cerevisiae deletion strains, locus YEL061C, strain CIN8, hits give low values 1.01 | S. cerevisiae deletion strains, locus YER015W, strain faa2, hits give low values 1.01 | S. cerevisiae deletion strains, locus YER016W, strain bim1, hits give low values 1 | S. cerevisiae deletion strains, locus YER110C, hits give low values 1.01 | S. cerevisiae deletion strains, locus YER111C, strain swi4, hits give low values 0.996 | S. cerevisiae deletion strains, locus YER155C, strain BEM2 (second series), hits give low values 1.02 | S. cerevisiae deletion strains, locus YER155C, strain BEM2, hits give low values 1.01 | S. cerevisiae deletion strains, locus YER167W, strain BCK2, hits give low values 1.02 | S. cerevisiae deletion strains, locus YFR010W, strain ubp6, hits give low values 1.01 | S. cerevisiae deletion strains, locus YGL078C, strain dbp3, hits give low values 1.02 | S. cerevisiae deletion strains, locus YGL086W, strain mad1, hits give low values 1.04 | S. cerevisiae deletion strains, locus YGL167C, strain pmr1, hits give low values 1.01 | S. cerevisiae deletion strains, locus YGL173C, strain kem1, hits give low values 1.01 | S. cerevisiae deletion strains, locus YGL227W, strain vid30, hits give low values 1.01 | S. cerevisiae deletion strains, locus YGL240W, strain doc1, hits give low values 1.02 | S. cerevisiae deletion strains, locus YGL248W, strain PDE1, hits give low values 0.999 | S. cerevisiae deletion strains, locus YGL253W, strain hxk2, hits give low values 1.01 | S. cerevisiae deletion strains, locus YGR078C, strain PAC10, hits give low values 1.01 | S. cerevisiae deletion strains, locus YGR135W, strain pre9, hits give low values 1.04 | S. cerevisiae deletion strains, locus YGR252W, strain gcn5, hits give low values 0.991 | S. cerevisiae deletion strains, locus YHR013C, strain ard1, hits give low values 1.03 | S. cerevisiae deletion strains, locus YHR027C, strain rpn1, hits give low values 1.02 | S. cerevisiae deletion strains, locus YHR030C, strain SLT2, hits give low values 1.01 | S. cerevisiae deletion strains, locus YHR079C, strain IRE1 (second series), hits give low values 1 | S. cerevisiae deletion strains, locus YHR094C, strain hxt1, hits give low values 1.01 | S. cerevisiae deletion strains, locus YHR129C, strain ARP1, hits give low values 1.01 | S. cerevisiae deletion strains, locus YHR142W, strain chs7, hits give low values 1.02 | S. cerevisiae deletion strains, locus YHR200W, strain rpn10, hits give low values 1 | S. cerevisiae deletion strains, locus YIL066C, strain RNR3, hits give low values 1.01 | S. cerevisiae deletion strains, locus YIL073C, strain SPO22, hits give low values 1.06 | S. cerevisiae deletion strains, locus YIL125W, strain kgd1, hits give low values 1.02 | S. cerevisiae deletion strains, locus YIR030C, strain dcg1, hits give low values 1.01 | S. cerevisiae deletion strains, locus YJL092W, strain hpr5, hits give low values 1.01 | S. cerevisiae deletion strains, locus YJL095W, strain BCK1 (second series), hits give low values 1.01 | S. cerevisiae deletion strains, locus YJL095W, strain BCK1, hits give low values 1.01 | S. cerevisiae deletion strains, locus YJL115W, strain asf1, hits give low values 1 | S. cerevisiae deletion strains, locus YJL129C, strain trk1, hits give low values 1.01 | S. cerevisiae deletion strains, locus YJL134W, strain LCB3, hits give low values 1.01 | S. cerevisiae deletion strains, locus YJL154C, strain vps35, hits give low values 1.01 | S. cerevisiae deletion strains, locus YJL164C, strain tpk1, hits give low values 1.01 | S. cerevisiae deletion strains, locus YJL166W, strain qcr8, hits give low values 1.01 | S. cerevisiae deletion strains, locus YJL168C, strain set2, hits give low values 1.04 | S. cerevisiae deletion strains, locus YJL187C, strain SWE1 (second series), hits give low values 1 | S. cerevisiae deletion strains, locus YJL187C, strain SWE1, hits give low values 1 | S. cerevisiae deletion strains, locus YJR043C, strain POL32, hits give low values 1 | S. cerevisiae deletion strains, locus YKL009W, strain mrt4, hits give low values 1.03 | S. cerevisiae deletion strains, locus YKL068W, hits give low values 1 | S. cerevisiae deletion strains, locus YKL085W, strain MDH1 (second series), hits give low values 1.01 | S. cerevisiae deletion strains, locus YKL085W, strain MDH1, hits give low values 1.01 | S. cerevisiae deletion strains, locus YKL160W, strain elf1, hits give low values 1.02 | S. cerevisiae deletion strains, locus YKL190W, strain CNB1, hits give low values 1.01 | S. cerevisiae deletion strains, locus YKR001C, strain vps1, hits give low values 1.06 | S. cerevisiae deletion strains, locus YKR026C, strain gcn3, hits give low values 1.01 | S. cerevisiae deletion strains, locus YKR091W, strain srl3, hits give low values 1.01 | S. cerevisiae deletion strains, locus YLL001W, strain dnm1, hits give low values 1.01 | S. cerevisiae deletion strains, locus YLL026W, hits give low values 1.01 | S. cerevisiae deletion strains, locus YLL041C, strain sdh2, hits give low values 1.01 | S. cerevisiae deletion strains, locus YLR027C, strain aat2, hits give low values 0.998 | S. cerevisiae deletion strains, locus YLR039C, strain RIC1, hits give low values 1 | S. cerevisiae deletion strains, locus YLR058C, strain SHM2, hits give low values 1.01 | S. cerevisiae deletion strains, locus YLR102C, strain apc9, hits give low values 1.02 | S. cerevisiae deletion strains, locus YLR221C, strain rsa3, hits give low values 1.02 | S. cerevisiae deletion strains, locus YLR258W, strain gsy2, hits give low values 1.01 | S. cerevisiae deletion strains, locus YLR262C, strain YPT6 (second series), hits give low values 0.996 | S. cerevisiae deletion strains, locus YLR262C, strain YPT6, hits give low values 1.02 | S. cerevisiae deletion strains, locus YLR268W, strain sec22, hits give low values 1.04 | S. cerevisiae deletion strains, locus YLR320W, strain mms22, hits give low values 1.02 | S. cerevisiae deletion strains, locus YLR330W, strain CHS5, hits give low values 1.01 | S. cerevisiae deletion strains, locus YLR342W, strain FKS1 (second series), hits give low values 1.06 | S. cerevisiae deletion strains, locus YLR342W, strain FKS1, hits give low values 1.01 | S. cerevisiae deletion strains, locus YLR357W, strain rsc2, hits give low values 1.03 | S. cerevisiae deletion strains, locus YLR370C, strain arc18, hits give low values 1.01 | S. cerevisiae deletion strains, locus YLR371W, strain rom2, hits give low values 1.02 | S. cerevisiae deletion strains, locus YLR384C, strain iki3, hits give low values 0.996 | S. cerevisiae deletion strains, locus YLR418C, strain cdc73, hits give low values 1.01 | S. cerevisiae deletion strains, locus YML016C, strain PPZ1, hits give low values 1 | S. cerevisiae deletion strains, locus YML032C, strain rad52, hits give low values 1.02 | S. cerevisiae deletion strains, locus YML120C, strain ndi1, hits give low values 1 | S. cerevisiae deletion strains, locus YML124C, strain tub3, hits give low values 1.01 | S. cerevisiae deletion strains, locus YMR058W, strain fet3, hits give low values 1.01 | S. cerevisiae deletion strains, locus YMR078C, strain ctf18, hits give low values 1.01 | S. cerevisiae deletion strains, locus YMR125W, strain sto1, hits give low values 0.999 | S. cerevisiae deletion strains, locus YMR129W, hits give low values 0.997 | S. cerevisiae deletion strains, locus YMR205C, strain PFK2, hits give low values 1.02 | S. cerevisiae deletion strains, locus YMR223W, strain ubp8, hits give low values 0.985 | S. cerevisiae deletion strains, locus YMR231W, strain pep5, hits give low values 0.989 | S. cerevisiae deletion strains, locus YMR307W, strain GAS1, hits give low values 1 | S. cerevisiae deletion strains, locus YNL067W, strain RPL9B, hits give low values 0.995 | S. cerevisiae deletion strains, locus YNL071W, strain lat1, hits give low values 1.01 | S. cerevisiae deletion strains, locus YNL153C, strain GIM3, hits give low values 0.989 | S. cerevisiae deletion strains, locus YNL209W, strain ssb2, hits give low values 1 | S. cerevisiae deletion strains, locus YNL233W, strain BNI4, hits give low values 1.03 | S. cerevisiae deletion strains, locus YNL248C, strain rpa49, hits give low values 1.01 | S. cerevisiae deletion strains, locus YNL250W, strain rad50, hits give low values 1.02 | S. cerevisiae deletion strains, locus YNL271C, strain bni1, hits give low values 0.999 | S. cerevisiae deletion strains, locus YNL298W, strain CLA4, hits give low values 1.01 | S. cerevisiae deletion strains, locus YNL307C, strain MCK1, hits give low values 1.03 | S. cerevisiae deletion strains, locus YNL322C, strain KRE1 (second series), hits give low values 1.01 | S. cerevisiae deletion strains, locus YNL322C, strain KRE1, hits give low values 1.01 | S. cerevisiae deletion strains, locus YNR049C, strain mso1, hits give low values 1.02 | S. cerevisiae deletion strains, locus YNR052C, strain pop2, hits give low values 1.01 | S. cerevisiae deletion strains, locus YOL012C, strain htz1 1.47 | S. cerevisiae deletion strains, locus YOL147C, strain pex11, hits give low values 1.02 | S. cerevisiae deletion strains, locus YOR001W, strain rrp6, hits give low values 1.02 | S. cerevisiae deletion strains, locus YOR061W, strain CKA2, hits give low values 1.01 | S. cerevisiae deletion strains, locus YOR069W, strain VPS5, hits give low values 1.01 | S. cerevisiae deletion strains, locus YOR070C, strain gyp1, hits give low values 1 | S. cerevisiae deletion strains, locus YOR080W, strain dia2, hits give low values 0.999 | S. cerevisiae deletion strains, locus YOR083W, strain WHI5, hits give low values 1 | S. cerevisiae deletion strains, locus YOR106W, strain vam3, hits give low values 1.02 | S. cerevisiae deletion strains, locus YOR136W, strain idh2, hits give low values 1.05 | S. cerevisiae deletion strains, locus YOR144C, strain elg1, hits give low values 1.02 | S. cerevisiae deletion strains, locus YOR184W, strain ser1, hits give low values 1.01 | S. cerevisiae deletion strains, locus YOR265W, strain rbl2, hits give low values 1 | S. cerevisiae deletion strains, locus YOR270C, strain vph1, hits give low values 1.02 | S. cerevisiae deletion strains, locus YOR290C, strain snf2, hits give low values 1.02 | S. cerevisiae deletion strains, locus YOR316C, strain cot1, hits give low values 1.02 | S. cerevisiae deletion strains, locus YPL051W, strain arl3, hits give low values 0.995 | S. cerevisiae deletion strains, locus YPL078C, strain atp4, hits give low values 1 | S. cerevisiae deletion strains, locus YPL106C, strain sse1, hits give low values 1.02 | S. cerevisiae deletion strains, locus YPL240C, strain hsp82, hits give low values 1 | S. cerevisiae deletion strains, locus YPR119W, strain clb2, hits give low values 1.01 | S. cerevisiae deletion strains, locus YPR141C, strain kar3, hits give low values 1.01 | S. cerevisiae deletion strains, locus YPR163C, strain tif3, hits give low values 1.02 | S. cerevisiae deletion strains, locus YPR167C, strain met16, hits give low values 1.02 | S. cerevisiae deletion strains, strain wtn01, hits give low values 1.05 | S. cerevisiae strains, strain wild type, hits give low values 1.01
